Source: PubChem (NMMLSC)
AGP1-GFP MLPCN: yeast TOR pathway AGP1-GFP modulation; 320,000 tested, 0.02% active; GFP response vs DMSO, % at 10 µM; S. cerevisiae AGP1-GFP multiplex flow cytometry, 3 h; GFP as percent of DMSO wells;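 active means GFP response relative to DMSO above a set limit, near screen average plus 3 SD, cut at about 150% in these data; inconclusive means fewer than 70 cells counted for the yeast strain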;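 further: median GFP channel fluorescence of the gated AGP1 strain per well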
MEP2-GFP yeast: modulators of TOR pathway MEP2-GFP in S. cerevisiae. S. cerevisiae MEP2-GFP strain, flow cytometry GFP, 3 h; 100% = DMSO control level. GFP response vs DMSO, % at 10 µM. 330,000 tested, 0.51% active;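 active means GFP response versus DMSO above a set limit, roughly screen mean plus 3 SD, cut at about 180% in these data; inconclusive means fewer than 70 cells counted for a yeast strain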;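 further: median GFP fluorescence of the barcode-gated MEP2-GFP cells per well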
CIT2 TOR yeast: modulators of TOR pathway CIT2-GFP in S. cerevisiae; GFP response vs DMSO, % at 10 µM; S. cerevisiae CIT2-GFP strain, flow cytometry, 3 h; 100 means same as DMSO wells; 320,000 tested, 0.065% active;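 active means GFP response relative to DMSO above a set limit, near the screen mean plus 3 SD, cut at about 150% in these data; inconclusive means Fewer than 70 cells measured for a yeast strain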;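 further: ratio of well median GFP fluorescence to mean of DMSO wells on the plate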
RPL19A-GFP yeast: alters RPL19A-GFP fluorescence in TOR pathway yeast screen; percent response vs DMSO, % at 10 µM; S. cerevisiae RPL19A-GFP strain, flow cytometry, 3 h; hits give low values; 330,000 tested, 0.3% active;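 active means percent response vs DMSO below 50%; inconclusive means fewer than 70 events counted for the yeast strain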;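 further: median channel GFP fluorescence of the barcoded RPL19A-GFP strain; ratio of sample median GFP to plate DMSO average so 100% = DMSO; lower means less RPL19A-GFP as with rapamycin TOR inhibition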
LAP4-GFP MLPCN: alters LAP4-GFP fluorescence in TOR pathway yeast screen | 320,000 tested, 0.34% active | S. cerevisiae LAP4-GFP multiplex, flow cytometry GFP, 3 h; median GFP as percent of DMSO wells | GFP response vs DMSO, % at 10 µM;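 active means GFP response vs DMSO above a set limit, about the screen mean plus 3 SD, cut at about 150% in these data; inconclusive means under 70 cell events counted for the yeast strain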
* hit, by the source's call; ? = inconclusive; . = no result shown; [ ] = remark or other dose. The list is not random: actives were taken first. Their share in the collection is about 0.93%.

SMILES	AGP1-GFP MLPCN	MEP2-GFP yeast	CIT2 TOR yeast	RPL19A-GFP yeast	LAP4-GFP MLPCN
CCOC(=O)c1sc(=S)n(CC)c1NC(=O)c1ccccc1	109	107	105	104	111
O=c1cc(C(F)(F)F)[nH]c2c(C(F)(F)F)cccc12	95	110	107	111	105
Cc1c(C)c2cc(Cl)c(OC(C)C(=O)NCCN3CCOCC3)cc2oc1=O (stereo not drawn)	?	149	?	19*[may fluoresce violet]	76
O=C(NCc1ccc(F)cc1)C(c1ccco1)N(C(=O)c1csnn1)C1CC1 (stereo not drawn)	?	219*[may fluoresce violet]	?	34*[may fluoresce violet]	61
CCCc1cc(=O)oc2c3c(c(Cl)cc12)OCN(CCCO)C3	?	886*[may fluoresce violet]	?	20*[may fluoresce violet]	63
COc1ccccc1NC(=S)NNC(=O)c1ccncc1	18	191*[may fluoresce violet]	?	51	86
COc1ccc(NC(=O)c2cc(Cl)ccc2NC(=O)c2ccco2)c(OC)c1	?	213*[may fluoresce violet]	?	40*[may fluoresce violet]	78
CN(CCCNC(=O)CCC(=O)N1CCOc2ccc(Cl)cc21)Cc1ccccc1	91	92	86	90	98
CCn1nnc2cc(C(=O)NCC(c3ccccc3OC)N(C)C)ccc21 (stereo not drawn)	?	174	?	46*[may fluoresce violet]	85
CCOC(=O)N1CCN(C(=O)CNC(=O)c2nn(-c3ccc(OC)c(Cl)c3)c(=O)c3ccccc23)CC1	104	100	101	100	109
CC1(C)CCC[C@]2(C)[C@H]3CC(=O)O[C@]3(C)CC[C@@H]12	97	113	96	106	92
COC(=O)c1sccc1NC(=O)CC1C(=O)NCCN1C(=O)c1ccc(N(C)C)cc1 (stereo not drawn)	107	86	101	94	104
C=CCc1cccc(CNc2c(C)cc(C)cc2C)c1O	101	105	106	104	95
COc1ccc(-c2cc3nc4n(c(=O)c3s2)CCCCC4)cc1	93	94	84	95	121
CCCCCNc1nc(-c2ccccc2)cs1	.	238*[may fluoresce violet]	?	58	112
CC(C)c1ccc(S(=O)(=O)/N=C2\C=C(NS(=O)(=O)c3ccccc3)C(=O)c3ccccc32)cc1	?	277*[may fluoresce violet]	?	25*[may fluoresce violet]	88
CCOCCCn1c(=NC(=O)c2ccco2)c(C(=O)OCC)cc2c(=O)n3cccc(C)c3nc21	29	185*[may fluoresce violet]	?	51	105
Cc1ccc([N+](=O)[O-])cc1N=C1C(=O)Nc2ccccc21	?	616*[may fluoresce violet]	?	55	68
CCOc1ccc(N/C(SC)=C(/C#N)C(N)=O)cc1	108	105	103	106	106
O=C(NCC1COc2ccccc2O1)c1cccc(S(=O)(=O)NCc2ccccc2)c1 (stereo not drawn)	100	96	95	95	101
O=C(CNC(=O)c1cc(Cl)cc([N+](=O)[O-])c1)OCC(=O)N1CCCCC1	104	105	107	103	103
CC(C)(C)C(=O)NCC12C=CC(O1)C1C(=O)N(c3ccccc3)C(=O)C12 (stereo not drawn)	104	98	109	100	128
O=C(c1ccco1)N1CCN(C(c2coc3ccc(Cl)cc3c2=O)c2nnnn2C2CCCC2)CC1 (stereo not drawn)	?	416*[may fluoresce violet]	?	20*[may fluoresce violet]	93
C=CCNC(=O)c1ccc(Cn2cc(C(F)(F)F)ccc2=O)cc1	95	103	104	98	101
Cc1ccc(/C=N/NC(=O)c2ccccn2)s1	106	200*	110	81	140
SMILES	AGP1-GFP MLPCN	MEP2-GFP yeast	CIT2 TOR yeast	RPL19A-GFP yeast	LAP4-GFP MLPCN
Cc1c(C)n2c(SCC(=O)N3CCN(c4ccccc4)CC3)nnc2[nH]c1=O	111	98	102	98	117
COc1ccccc1C(=O)NC(=O)COC(=O)Cn1cnc2c1c(=O)n(C)c(=O)n2C	109	99	103	94	100
CCN1CCN(CCC2Oc3cc([N+](=O)[O-])ccc3NC2=O)CC1 (stereo not drawn)	?	375*[may fluoresce violet]	?	57	94
O=C1ON=C(c2ccccc2)/C1=C/c1ccccc1	94	107	106	97	103
COC(=O)c1c(N)n(-c2ccc(NC(C)=O)cc2)c2nc3ccccc3nc12	?	365*[may fluoresce violet]	?	42*[may fluoresce violet]	85
CC(NC(=O)c1cc2c(=O)n3ccccc3nc2n(CC2CCCO2)c1=N)c1ccccc1 (stereo not drawn)	?	207*[may fluoresce violet]	?	29*[may fluoresce violet]	57
CCOC(=O)N1CCN(C(=O)Cn2ncn3nc(-c4cccs4)cc3c2=O)CC1	?	469*[may fluoresce violet]	?	25*[may fluoresce violet]	94
CCC1C(=O)N(c2nc(C)cc(C)n2)N=C1C (stereo not drawn)	?	180*[may fluoresce violet]	?	15*[may fluoresce violet]	97
Cc1ccc(S(=O)(=O)N2CCN(C(=O)CN3CCCSc4ccccc43)CC2)cc1	100	101	96	99	104
Cc1ccc(OCc2cc(C(=O)N3CC4C[C@@H]5CC3C[C@H](C4)C5)no2)cc1C	97	102	101	101	99
O=C(CCNS(=O)(=O)c1ccc(Cl)cc1)NCc1cccnc1	?	252*[may fluoresce violet]	?	29*[may fluoresce violet]	118
COc1ccc(-n2c(SCC(=O)Nc3ccc(C(=O)O)cc3)nnc2-c2cccs2)cc1	108	116	104	96	101
COCCNC(=O)C(=O)Nc1cc2c3c(c1)CC(=O)N3CCC2	18	226*[may fluoresce violet]	?	61	89
CC(C)N1CCc2c(sc(NC(=S)NC(=O)c3ccccc3)c2C#N)C1	101	122	117	104	99
COc1ccc(C2CC(c3cccs3)=NN2c2ccc(C=O)cc2)cc1 (stereo not drawn)	?	142	?	23*[may fluoresce violet]	73
Cc1nnc(NC(=O)c2nc(S(=O)(=O)Cc3ccccc3)ncc2Cl)s1	113	111	112	102	168*
COC(=O)CCC(=O)N1CCCC(N2CCN(c3cccc(C(F)(F)F)c3)CC2)C1 (stereo not drawn)	100	110	106	106	91
O=C(Nc1ccc2c(c1)OCO2)c1ccc([N+](=O)[O-])cc1[N+](=O)[O-]	23	220*[may fluoresce violet]	?	65	99
Cc1cc(=O)oc2c(C(=O)/C=C\c3cccs3)c(O)ccc12	96	92	93	104	152*
COc1cccc(/C=N/NC(=O)CC2C(=O)NN=C2C)c1OC (stereo not drawn)	103	108	108	96	96
CC(=O)Nc1ccc(NC(=O)Cc2sc(C)nc2-c2ccc(C)cc2)cc1	109	100	100	102	99
CCOc1ccc(N2CC(C(=O)Nc3ccc(S(=O)(=O)N4CCOCC4)cc3)CC2=O)cc1 (stereo not drawn)	26	186*[may fluoresce violet]	?	64	96
CCN(CC)c1ncc(C#N)c(N)n1	102	85	99	95	100
